Measured values taken from PubChem BioAssay.
“And” between values parts separate entries of the source, which are not always exact repeats. Equal values may be shown once. Results filed as inconclusive are left out.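 The calls were made as follows, unless noted: active = GFP signal, as percent of the solvent control, above the screen mean plus 3 SD, about 149; inconclusive = no reading because the compound's own fluorescence upset strain identification; inactive = the rest.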

Assay: modulators of CIT2-GFP expression in yeast, primary screen, S. cerevisiae, GFP fusion, multiplex flow cytometry (AID 1870;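 active = percent response above a set limit, the screen-wide mean plus 3 SD, cut at about 130% in these data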;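 also: barcoded CIT2-GFP strain pooled with four other GFP strains with rapamycin as positive control; median GFP fluorescence per well over plate mean of DMSO wells so 100% = DMSO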)
Settings: 3 h, at 10 µM, active compounds read high

Percent response of DMSO control, inactive:
COCCCNc1nc2c([nH]1)c(=O)[nH]c(=O)n2C 105%
CC(C)Oc1ccc2c(=O)c(-c3ccccc3)coc2c1 106%
O=C(Nc1cccc(Oc2c(F)c(F)c(F)c(F)c2F)c1)N1C[C@@H]2C[C@@H](C1)c1cccc(=O)n1C2 101%
CCCCC[C@H](O)/C=C/C1=C(CCCCCCC(=O)O)C(=O)CC1 101%
CC(=O)OC[C@H]1O[C@@H](Sc2cccc3cccnc23)[C@H](OC(C)=O)[C@@H](OC(C)=O)[C@H]1OC(C)=O 99%
COc1cc(OC)cc(C(C)=O)c1 95.1%
Nc1ccc2nc(Cc3ccccc3)[nH]c2c1 108%
COc1ccc2c(c1)[N+](C)(C)C(C)(C)C=C2C 111%
COc1ccc(CCN(C)Cc2nc(Cc3ccc(OC)c(OC)c3)no2)cc1OC 102%
N=c1c[n+](N2CCOCC2)[n-]o1 112%
CCCc1cc(=O)[nH]c(=S)[nH]1 96.5%
COC(=O)c1ccccc1NC(=O)c1ccc(COc2ccc3c(c2)CCC3)cc1 90.8%
CC1(C)Cc2ccccc2-c2nc(-c3ccccc3)oc(=O)c21 96.4%
Cc1cc(=O)oc2c(CN(C)Cc3ccccc3)c(O)ccc12 105%
CC1=NN(c2ccccc2)C(=O)C1 109%
CCOc1ccc2ccccc2c1C(=O)N[C@@H]1C(=O)N2[C@@H]1SC(C)(C)[C@@H]2C(=O)O 93.1%
O=C1CC2(CCCC2)CC(=O)N1CCCCN1CCN(c2ncccn2)CC1 96.6%
Cc1ccc(C2=NOC(=O)/C2=C\C=C\c2ccccc2)cc1 108%
COc1ccc2c3c([nH]c2c1)C1(NCC3)C(=O)Nc2ccccc21 (stereo unspecified) 89.1%
CC1(C)S[C@@H]2[C@H](NC(=O)Cc3ccccc3)C(=O)N2[C@H]1C(=O)O 98.3%
COc1cc2cc(C(=O)O)[nH]c2c(OC)c1OC 96.6%
Clc1cc(-c2ccc(/C=N/n3cnnc3)o2)ccc1Br 102%

Assay: modulators of LAP4-GFP expression in yeast, primary screen, S. cerevisiae, multiplex flow cytometry (AID 1873)
Settings: 3 h, at 10 µM, active compounds read high

GFP response vs DMSO, inactive:
S=C(NCCOCCOCCNC(=S)Nc1ccccc1)Nc1ccccc1 108%
Cc1ccc(CN2CCN(Cc3cn[nH]c3C3CCCCC3)CC2CCO)cc1 (stereo unspecified) 106%
OCCC1CN(Cc2ccccc2-c2ccco2)CCN1C1CCCC1 (stereo unspecified) 110%
COc1ccc2oc(-c3ccco3)cc(=O)c2c1 88%
Nc1nc2c(nc(SCc3ccccc3Br)n2C2OC(CO)C(O)C2O)c(=O)[nH]1 (stereo unspecified) 108%
O=C(CCC(=O)NCCO)NCCO 108%
Cc1cc(=O)[nH]c(=S)[nH]1 79.2%
CN(C)C(=O)Oc1cccc([N+](C)(C)C)c1 115% and 112%
COc1cc(/C=C/C(=O)O)cc(S(=O)(=O)NCCCO)c1OC 116%
COC(=O)c1sccc1NC(=O)Nc1ccccc1F 88.2%
CC1(C)C(=O)OC(/C=C\c2ccccc2)C(C)(C)C1=O (stereo unspecified) 112%
O=C(/C=C/c1ccc(F)cc1)NC(=S)N1CCCCC1c1cccnc1 (stereo unspecified) 117%
COc1cc2c(cc1OC)C1(CCCC1)CNC2c1cccc([N+](=O)[O-])c1 (stereo unspecified) 109%
O=C(NCCO)c1ccc(Cl)c(Cl)c1 99.1%
N#C/C(=C\c1ccc(O)c(O)c1)C(=O)NCCCc1ccccc1 108%
CSCC[C@H](NC(=O)OC(C)(C)C)C(=O)N1CCC(C(=O)N[C@@H](C)C(=O)O)CC1 89.4%
Cc1cc(-c2nn(-c3ccccc3F)cc2CN2CCCC(O)C2)c(C)s1 (stereo unspecified) 117%
COCCCNc1nc2c([nH]1)c(=O)[nH]c(=O)n2C 112%
CC(C)Oc1ccc2c(=O)c(-c3ccccc3)coc2c1 83.1%
O=C(Nc1cccc(Oc2c(F)c(F)c(F)c(F)c2F)c1)N1C[C@@H]2C[C@@H](C1)c1cccc(=O)n1C2 98%
CCCCC[C@H](O)/C=C/C1=C(CCCCCCC(=O)O)C(=O)CC1 95.9%
CC(=O)OC[C@H]1O[C@@H](Sc2cccc3cccnc23)[C@H](OC(C)=O)[C@@H](OC(C)=O)[C@H]1OC(C)=O 117%
COc1cc(OC)cc(C(C)=O)c1 99.5%
Nc1ccc2nc(Cc3ccccc3)[nH]c2c1 82.5%
COc1ccc2c(c1)[N+](C)(C)C(C)(C)C=C2C 90.1%
COc1ccc(CCN(C)Cc2nc(Cc3ccc(OC)c(OC)c3)no2)cc1OC 109%
N=c1c[n+](N2CCOCC2)[n-]o1 89.4%
CCCc1cc(=O)[nH]c(=S)[nH]1 103%
COC(=O)c1ccccc1NC(=O)c1ccc(COc2ccc3c(c2)CCC3)cc1 105%
CC1(C)Cc2ccccc2-c2nc(-c3ccccc3)oc(=O)c21 107%
Cc1cc(=O)oc2c(CN(C)Cc3ccccc3)c(O)ccc12 94.7%
CC1=NN(c2ccccc2)C(=O)C1 99.1%
CCOc1ccc2ccccc2c1C(=O)N[C@@H]1C(=O)N2[C@@H]1SC(C)(C)[C@@H]2C(=O)O 85.5%
O=C1CC2(CCCC2)CC(=O)N1CCCCN1CCN(c2ncccn2)CC1 91.4%
Cc1ccc(C2=NOC(=O)/C2=C\C=C\c2ccccc2)cc1 139%
COc1ccc2c3c([nH]c2c1)C1(NCC3)C(=O)Nc2ccccc21 (stereo unspecified) 103%
CC1(C)S[C@@H]2[C@H](NC(=O)Cc3ccccc3)C(=O)N2[C@H]1C(=O)O 101%
COc1cc2cc(C(=O)O)[nH]c2c(OC)c1OC 106%
Clc1cc(-c2ccc(/C=N/n3cnnc3)o2)ccc1Br 114%
